Shown are actives, neighbours in structure and some others; about 6% of the full set was active somewhere.
D3 ag: activates the human D3 dopamine receptor. P35462. D3R DiscoveRx beta-arrestin cells, luminescence, 90 min. max activation, %. 410,000 compounds, 0.58% hits; in the data active means max activation above about 30%; further: 0% is about no effect
Target sequence (P35462 whole entry, looked up): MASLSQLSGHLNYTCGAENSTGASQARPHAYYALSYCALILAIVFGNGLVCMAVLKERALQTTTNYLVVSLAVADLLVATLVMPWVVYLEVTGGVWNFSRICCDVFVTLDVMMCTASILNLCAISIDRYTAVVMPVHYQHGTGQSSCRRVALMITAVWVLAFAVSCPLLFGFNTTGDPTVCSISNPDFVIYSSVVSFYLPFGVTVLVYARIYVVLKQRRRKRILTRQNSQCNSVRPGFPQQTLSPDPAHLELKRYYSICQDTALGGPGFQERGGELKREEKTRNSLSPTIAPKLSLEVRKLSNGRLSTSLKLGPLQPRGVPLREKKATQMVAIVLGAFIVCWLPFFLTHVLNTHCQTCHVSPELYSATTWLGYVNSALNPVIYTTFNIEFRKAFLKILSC
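Agonist-mode cell screen: cells plated at 1500/well and incubated overnight at 37 °C, then exposed to library compounds for 90 min at 37 °C. Detection reagent was added for 30–60 min at room temperature, and luminescence was read.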
DRD3 antagonist: antagonists of human D3 dopamine receptor; 360,000 compounds, 2.5% hits; D3R cells, DiscoveRx beta-arrestin luminescence, antagonist mode; active compounds read low; P35462; AID 652054; max response, negative = inhibition, %; in the data active means max response below about -50%; inconclusive means no clear call, values can overlap the other calls; further: on the % scale 0 is the no-effect control and ±100 the full control effect
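Cells expressing the human receptor were seeded at 1500 cells/well, incubated overnight at 37 degrees C in 5% CO2, then exposed to library compounds with dopamine controls for 90 minutes at 37 degrees C before luminescent detection.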
D1 potentiator: enhances dopamine response at the human D1 receptor; P21728; HEK293 TREx D1 cells, calcium flux, dopamine EC20 potentiation; potentiation, % at 10 µM; 360,000 compounds, 0.036% hits; in the data active means potentiation above about 30%; further: 0% is about no effect
D1 ag: human D1 receptor agonism. P21728. HEK293 T-REx D1 cells, calcium flux, agonist mode. activation, % at 2 µM. 360,000 compounds, 1% hits. AID 504660; in the data active means activation above about 30%; further: 0% is about no effect
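Agonism was scored from calcium flux recorded over 180 s (1 read/s) after pintool compound addition, following a 10-cycle baseline. Cells were inducible force-coupled HEK293 TREx D1, plated overnight at 30 C and loaded with no-wash calcium dye.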
D1 antagonist: antagonists of human D1 dopamine receptor. HEK293 TREx D1 cells, calcium flux, dopamine EC80; active compounds read low. 360,000 compounds, 3.2% hits. P21728. activity change, negative = inhibition, % at 10 µM; in the data active means activity change below about -30%; further: on the % scale 0 is the no-effect control and ±100 the full control effect
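Inducible Hek293 Trex D1 cells (tetracycline, overnight, 30 C). Calcium dye 30–90 min RT. Antagonist mode: EC80 dopamine added after 180 s compound read.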
Starred values were filed as active, the others as inactive; ? = inconclusive; nt = no result shown.

SMILES	D3 ag	DRD3 antagonist	D1 potentiator	D1 ag	D1 antagonist
O=C(NC1CCCCC1)N1CCCC(c2nc3ccccc3[nH]2)C1 (configuration not stated)	-18	-126*	-4	3	10
CC(O)(c1cccnc1)c1nc(-c2cccc(C(F)(F)F)c2)cs1 (configuration not stated)	38*	1	nt	nt	nt
Cc1ccc2c(c1)c1c3n2CCN(C(=O)CCl)C3CCC1 (configuration not stated)	8	-6	-5	4	-45*
CCc1nc(Nc2ccc(F)c(Cl)c2)c2c3c(sc2n1)CCCC3	4	nt	9	0	27
CN(C)S(=O)(=O)c1cccc(CSCc2cccc(S(=O)(=O)N(C)C)c2)c1	-3	22	-8	23	-36*
COc1ccc(C(CNC(=O)c2cccc(S(=O)(=O)Nc3ccccc3OC)c2)N2CCCCC2)cc1 (configuration not stated)	-28	-81*	nt	nt	nt
Cc1nc(C(F)(F)F)ccc1C(=O)N1CCC1(C)C(=O)NS(=O)(=O)c1ccc(C#N)cc1 (configuration not stated)	-10	0	nt	nt	nt
CCOC(=O)CN(Cc1sccc1C)C(=O)Nc1cccc(OC)c1	-4	0	-9	0	-37*
C(=C\c1ccccc1)/CN1CCN(C(c2ccccc2)c2ccccc2)CC1	nt	-63*	nt	nt	nt
COCCCNc1ncnc2c1sc1nc(-c3ccco3)c3c(c12)CC(C)(C)OC3	60*	12	-5	0	11
COc1cc(/C=C/C(=O)OCC(=O)NCCc2ccc(F)cc2)ccc1OC(F)F	-29	?	nt	nt	nt
Cc1cc(OCCN2CC(C)OC(C)C2)ccc1[N+](=O)[O-] (configuration not stated)	-6	-24	-3	1	-12
N#Cc1cc2c(nc1SCc1cccnc1)CCCCC2	-14	-15	-3	3	-12
Cc1ccc2oc(C(=O)Nc3ccc(S(=O)(=O)Nc4ncccn4)cc3)cc(=O)c2c1	4	nt	-2	1	0
CN(C)/C=C(/C(=O)c1ccc(Cl)cc1)n1cncn1	-9	-8	-3	3	-33*
CC(=O)Nc1cc(C(=O)O)ccc1S(=O)(=O)c1ccc(C)cc1	-1	7	7	0	4
CC(=NCCc1c(C)[nH]c2ccc(OCc3ccccc3)cc12)C1=C(O)CC(c2ccccc2)CC1=O (configuration not stated)	-5	-10	2	9	-31*
COC(=O)c1cccc(NC(=O)Nc2ccc(Cl)cc2)c1	-12	0	-3	26	-35*
COc1ccc(OCC(=O)Nc2c(C(=O)N3CCN(c4ccccc4)CC3)oc3ccccc23)cc1	89*	nt	0	1	3
COc1ccc(C(C)NC(=O)C2CCN(CCOc3ccc(Cl)cc3Cl)CC2)cc1OC (configuration not stated)	-4	-92*	nt	nt	nt
COc1ccc(C2=CC3=C(Br)C(=O)C(C)(OC(=O)c4cccs4)C(=O)C3=CO2)cc1 (configuration not stated)	10	-55*	nt	nt	nt
O=C(NC1CCCC1)c1ccc(CS(=O)Cc2ccccc2Cl)o1 (configuration not stated)	2	11	3	0	2
Cc1ccc(CN2COc3c(Cl)cc4c(-c5ccccc5)cc(=O)oc4c3C2)cc1	-4	nt	-1	6	-32*
Cc1ccc(S(=O)(=O)c2c(Nc3cc(C)ccc3C)sc(C(=O)c3ccc4c(c3)OCO4)c2N)cc1	-8	nt	8	84*	8
COc1ccc(C(C)NCCC(c2ccc(OC(C)C)cc2)c2ccccc2OC)cc1 (configuration not stated)	-14	5	9	38*	19
SMILES	D3 ag	DRD3 antagonist	D1 potentiator	D1 ag	D1 antagonist
CCOc1ccc(NC(=O)Cn2c(CCC(=O)O)ccc2-c2ccc(C)cc2)cc1	7	nt	-2	-1	-26
COc1ccccc1N(CC(=O)Nc1ccc2c(c1)OCO2)S(=O)(=O)c1ccc(C)cc1	-10	nt	-4	3	-10
c1ccc(Cn2c(NCc3ccco3)nc3ccccc32)cc1	1	-23	2	6	-36*
CCC(C)c1ccccc1OCCOCCN1CCCC1 (configuration not stated)	-25	-52*	-18	10	-30*
CC(=O)N1CCn2c3c(c4cc(C)ccc42)CCCC31 (configuration not stated)	2	9	-2	1	-15
COc1ccc(-c2nc(C)c(CCNC(=O)c3ccco3)s2)cc1	3	nt	2	1	16
CCCCNC(=O)C1(C)CCCCCN1Cc1cccc2c(OC)cc(C(=O)OCC)cc12 (configuration not stated)	-4	0	nt	nt	nt
CCOC(=O)Cc1csc(NC(=O)c2cccc(OC)c2)n1	1	12	-6	4	-12
Cc1ccc(O)c(NC(=O)c2cc(-c3ccccc3Cl)on2)c1	16	17	4	6	-33*
COc1ccc(Cn2c(=O)[nH]c3cc(C(=O)N4CCN(c5cccc(OC)c5)CC4)ccc3c2=O)cc1	-2	nt	0	1	12
CC(=O)N1N=C(c2ccccc2)CC1c1cccc([N+](=O)[O-])c1 (configuration not stated)	-9	?	12	1	-16
COc1cc2c(cc1NC(=O)c1cc(-c3cccnc3)nc3ccc(C)cc13)oc1ccccc12	56*	16	2	5	4
CC1=CC(C)(C)N2C(=O)C(=Nc3ccc(O)cc3)c3cccc1c32	-9	?	-6	1	-36*
Cc1ccccc1CN1C(=O)c2ccccc2C1c1nnnn1Cc1ccccc1 (configuration not stated)	14	38	nt	nt	nt
CCN1CCN(C(=O)C2c3cc(OC)c(OC)cc3C(=O)N3CCc4ccccc4C23)CC1 (configuration not stated)	-10	-4	2	-1	12
COc1ccc([C@H]2CC(=O)C=C(c3ccc4c(c3)OCO4)C2)cc1OC	-10	0	2	3	34
CCn1nc(C(=O)OCC(=O)c2c[nH]c3ccccc23)c2ccccc2c1=O	2	14	-5	2	-12
O=C(COc1cccc2ccccc12)N/N=C/c1ccccc1OCc1ccc(C(=O)O)cc1	5	-21	1	36*	-6
CN1CCN(CCOc2cccc(Cl)c2)CC1	1	?	-11	8	-24
Cc1ccc(C(C[N+](=O)[O-])c2c(C)[nH]n(-c3ccccc3)c2=O)cc1 (configuration not stated)	-36	-63*	-4	-1	1
CCCCOc1cccc(C(=O)Nc2cc(NC(=O)c3ccco3)ccc2OC)c1	7	nt	-4	1	0
O=C(c1ccccc1)c1ccc(OCC(O)CN2CCN(S(=O)(=O)N3CCCCC3)CC2)cc1 (configuration not stated)	1	24	-3	10	-18
O=C(NC(=S)NCc1cccnc1)c1cc2ccccc2o1	-7	15	2	6	-3
O=C(NNS(=O)(=O)c1ccc(Cl)cc1)c1cccs1	8	-61*	-2	3	-6

Bioassay records deposited in PubChem BioAssay by National Center for Advancing Translational Sciences (NCATS).
